Among the data in PubChem BioAssay (NCI) are growth values, retold here.

The panel holds about 83,000 compounds, 20% with a hit somewhere; the sample as a whole holds those more often.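 Assay: single dose, 48 h. Readout: percent growth (0 = no net growth; negative = cell death). Active: <10.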 Values without a mark were called inactive. Calls of active or inactive are those of the source.

Among the test systems are K-562 leukemia; MALME-3M melanoma; MDA-MB-231 breast; RXF 393 renal; SF-295 CNS; SF-539 CNS; UACC-257 melanoma; M14 melanoma; HT29 colon; SNB-75 CNS; SNB-19 CNS; U251 CNS; PC-3 prostate; SK-MEL-5 melanoma; UACC-62 melanoma; LOX IMVI melanoma; SK-MEL-28 melanoma; SF-268 CNS; HCT-15 colon; SK-MEL-2 melanoma.
Common to all, as to assay: NCI-60 one-dose screen, 48 h (100 = growth as untreated, 0 = no growth, -100 = all killed)
What all share (conditions): 10 µM unless noted

For `COc1ccc2c(c1)/C(=C\c1c[nH]c3ccc(F)cc13)C(=O)N2`, the growth in the experiment with K-562 leukemia was 62.5%; in the experiment on MALME-3M melanoma, 120%; in the experiment on MDA-MB-231 breast it was 106%; in the experiment with RXF 393 renal, 95.4%; in the experiment on SF-295 CNS, 100%; with SF-539 CNS, 91.8%. For the same compound, the growth in the experiment on UACC-257 melanoma was 108%; in the experiment with M14 melanoma, 105%; in the experiment with HT29 colon it was 86.1%; in the experiment on SNB-75 CNS it was 86.7%; with SNB-19 CNS it was 93.9%; in the experiment with U251 CNS it was 83.4%. Further, the growth with PC-3 prostate is 84%; in the experiment on SK-MEL-5 melanoma, 97%; in the experiment on UACC-62 melanoma it was 90.7%; in the experiment with LOX IMVI melanoma, 74.3%; in the experiment on SK-MEL-28 melanoma, 105%.

With `O=C(OCCBr)c1ccc(Cl)c([N+](=O)[O-])c1`, the growth in the experiment on K-562 leukemia is 82.9%; in the experiment with MALME-3M melanoma, 97.2%; in the experiment with MDA-MB-231 breast, 92%; in the experiment with RXF 393 renal, 132%; in the experiment on SF-268 CNS it was 100%; in the experiment on SF-539 CNS it was 102%. For the same compound, the growth was 86.8% in the experiment on UACC-257 melanoma; 91.8% in the experiment on M14 melanoma; 90.9% with HCT-15 colon; 45.4% in the experiment on HT29 colon; 38.9% in the experiment on SNB-19 CNS; -31.7% (active) with U251 CNS. The growth is 70% with PC-3 prostate; 113% in the experiment with SK-MEL-5 melanoma; 104% in the experiment on UACC-62 melanoma; 91.1% with LOX IMVI melanoma; 60% with SK-MEL-28 melanoma; 94.1% in the experiment with SK-MEL-2 melanoma.

For the compound `S=C(c1ccccc1)N1CCN(c2cccc(Cl)c2)CC1`, the growth in the experiment with K-562 leukemia is 54.8%; in the experiment with MALME-3M melanoma it was 97.4%; with MDA-MB-231 breast it was 105%; in the experiment on RXF 393 renal it was 108%; in the experiment on SF-295 CNS it was 82.9%; in the experiment with SF-539 CNS it was 105%. In addition, the growth with UACC-257 melanoma is 103%; in the experiment with M14 melanoma it was 113%; in the experiment on HCT-15 colon, 105%; in the experiment on HT29 colon, 94.8%; in the experiment with SNB-75 CNS, 110%; with SNB-19 CNS it was 107%. Besides, the growth in the experiment on U251 CNS was 99.6%; in the experiment on PC-3 prostate it was 75.3%; with SK-MEL-5 melanoma it was 95.6%; in the experiment on UACC-62 melanoma, 91.1%; in the experiment with LOX IMVI melanoma it was 105%; with SK-MEL-28 melanoma it was 121%. The growth with SK-MEL-2 melanoma is 100%.

As for `Oc1[nH]c2ccc(Cl)cc2c1/C=c1/ccc2c(c1)N=C(c1ccc(C(F)(F)F)cc1)N=2`, the growth in the experiment on K-562 leukemia was 26.9%; in the experiment on MALME-3M melanoma it was 69.2%; in the experiment with MDA-MB-231 breast it was 83.4%; with RXF 393 renal, 5.23% (active); in the experiment on SF-295 CNS it was 40.9%; with SF-539 CNS, 80.1%. The growth with UACC-257 melanoma is 66%; in the experiment with M14 melanoma, 54.4%; in the experiment on HCT-15 colon, 54.1%; with HT29 colon, 42.2%; in the experiment with SNB-75 CNS, 15.8%; in the experiment with SNB-19 CNS it was 77%. Further, the growth with U251 CNS was 49.8%; in the experiment with SK-MEL-5 melanoma it was 63.4%; in the experiment with UACC-62 melanoma it was 61.6%; in the experiment on LOX IMVI melanoma, 34.2%; in the experiment on SK-MEL-28 melanoma, 45.8%; with SK-MEL-2 melanoma it was 63.3%.

In the case of `CCCCCCOc1ccc(/C=N/NC(N)=S)cc1`, the growth was 17.8% in the experiment on K-562 leukemia; 17.9% in the experiment with MALME-3M melanoma; 29.5% in the experiment on MDA-MB-231 breast; 22.6% in the experiment with RXF 393 renal; 47.2% with SF-268 CNS; 16.5% in the experiment on SF-539 CNS. The growth in the experiment with UACC-257 melanoma was 48.2%; in the experiment with M14 melanoma, 44.6%; with HT29 colon, 38.7%; in the experiment on SNB-75 CNS, 58.9%; with SNB-19 CNS it was 80.1%; in the experiment with U251 CNS it was 58.4%. Also, the growth was 49.4% in the experiment on PC-3 prostate; 53.6% in the experiment with SK-MEL-5 melanoma; 44.6% with UACC-62 melanoma; 55.6% in the experiment with LOX IMVI melanoma; 76.1% in the experiment on SK-MEL-28 melanoma; 69.6% with SK-MEL-2 melanoma.

`O=[P@@]1(c2ccccc2)O[C@H](COCc2ccccc2)[C@@H](OCc2ccccc2)[C@H](OCc2ccccc2)[C@H]1NCc1ccccc1`: the growth with K-562 leukemia is 6.58% (active); with MALME-3M melanoma, -7.61% (active); in the experiment with MDA-MB-231 breast, 13.6%; in the experiment with RXF 393 renal it was 28.7%; in the experiment on SF-268 CNS, 32.2%; in the experiment with SF-539 CNS it was 27.2%. The growth was 22.5% with UACC-257 melanoma; 15.2% in the experiment on M14 melanoma; 15.9% in the experiment with HCT-15 colon; 10.9% in the experiment with HT29 colon; 27.9% in the experiment with SNB-75 CNS; 33.9% with SNB-19 CNS. Also, the growth was 20.9% in the experiment with U251 CNS; 10.5% in the experiment with PC-3 prostate; 38% in the experiment with SK-MEL-5 melanoma; 24% with UACC-62 melanoma; 49.2% in the experiment on SK-MEL-28 melanoma; 29.5% in the experiment on SK-MEL-2 melanoma.

Consider `Fc1ccc(-c2nnc(-c3c(-c4ccc(F)cc4)nc4ncccn34)o2)cc1`, for which the growth with K-562 leukemia is 89.3%; with MALME-3M melanoma, 121%; in the experiment with MDA-MB-231 breast it was 122%; with RXF 393 renal, 97.8%; in the experiment on SF-295 CNS it was 93%; in the experiment with SF-539 CNS it was 94.4%. Further, the growth was 107% in the experiment with UACC-257 melanoma; 112% with M14 melanoma; 87.9% in the experiment with HCT-15 colon; 93.2% in the experiment on HT29 colon; 102% in the experiment with SNB-75 CNS; 107% in the experiment with SNB-19 CNS. Moreover, the growth in the experiment on U251 CNS is 107%; in the experiment on PC-3 prostate, 104%; with SK-MEL-5 melanoma, 95.4%; in the experiment with UACC-62 melanoma, 100%; in the experiment on LOX IMVI melanoma, 96.4%; in the experiment with SK-MEL-28 melanoma, 101%.

`C[C@]12CC[C@@H]3c4ccc(O)cc4CC[C@H]3[C@@H]1CC[C@@H]2NS(=O)(=O)c1cccc(Br)c1`: the growth in the experiment on K-562 leukemia is 30.1%; with MALME-3M melanoma it was 63.2%; in the experiment with MDA-MB-231 breast, 71.1%; with RXF 393 renal, 42.6%; in the experiment with SF-268 CNS, 59.7%; in the experiment with SF-539 CNS it was 85.6%. Moreover, the growth in the experiment with UACC-257 melanoma was 80.3%; with M14 melanoma, 68.9%; in the experiment with HT29 colon, 61.6%; in the experiment with SNB-75 CNS it was 72.7%; in the experiment with SNB-19 CNS it was 95.2%; in the experiment on PC-3 prostate, 38.7%. Further, the growth was 61.3% in the experiment with SK-MEL-5 melanoma, 70% with UACC-62 melanoma and 88.3% in the experiment with SK-MEL-28 melanoma.

With `NC(N)=N/N=C(/c1ccccc1)c1ccc(Cl)cc1`, the growth in the experiment on K-562 leukemia was 42.5%; with MALME-3M melanoma, 115%; in the experiment with MDA-MB-231 breast it was 105%; with RXF 393 renal, 94.9%; in the experiment with SF-268 CNS, 62.2%; in the experiment on SF-539 CNS it was 93.3%. Moreover, the growth in the experiment with UACC-257 melanoma is 38.4%; in the experiment with M14 melanoma, 59.6%; in the experiment on HCT-15 colon, 56.6%; in the experiment on HT29 colon, 25.6%; with SNB-19 CNS, 63.8%; in the experiment on U251 CNS, 70.8%. Also, the growth in the experiment on PC-3 prostate was 72.8%; in the experiment on SK-MEL-5 melanoma it was 56.8%; in the experiment on UACC-62 melanoma, 74.4%; in the experiment with LOX IMVI melanoma, 74.4%; in the experiment on SK-MEL-28 melanoma it was 53.9%; with SK-MEL-2 melanoma, 118%.

On to `CCOC(=O)C1=NN(c2ccc(Cl)cc2)C2C3N(c4ccc(Cl)cc4)N=C(C(=O)OCC)N3c3ccccc3N12` (stereo not given), for which the growth was 70.7% with K-562 leukemia; 132% with MALME-3M melanoma; 103% with MDA-MB-231 breast; 106% in the experiment with RXF 393 renal; 102% in the experiment on SF-268 CNS; 116% with SF-539 CNS. Moreover, the growth in the experiment on UACC-257 melanoma was 119%; in the experiment with M14 melanoma, 102%; in the experiment with HCT-15 colon, 121%; in the experiment with HT29 colon, 93.3%; in the experiment on SNB-75 CNS, 91.1%; with SNB-19 CNS, 118%. The growth was 114% with U251 CNS; 92.7% with SK-MEL-5 melanoma; 101% with UACC-62 melanoma; 113% in the experiment with LOX IMVI melanoma; 108% in the experiment with SK-MEL-28 melanoma; 102% in the experiment with SK-MEL-2 melanoma.

Take `COc1cc(OC)c2cc(C(=O)O)c(=O)oc2c1`: the growth in the experiment on K-562 leukemia is 95.1%; in the experiment on MALME-3M melanoma, 113%; in the experiment on MDA-MB-231 breast it was 94.3%; with RXF 393 renal, 105%; with SF-268 CNS it was 110%; in the experiment on SF-539 CNS, 102%. Moreover, the growth in the experiment with UACC-257 melanoma was 76%; in the experiment on M14 melanoma, 103%; in the experiment with HCT-15 colon, 106%; with HT29 colon it was 119%; with SNB-75 CNS it was 125%; with SNB-19 CNS it was 98%. The growth was 109% with U251 CNS; 127% with PC-3 prostate; 94.6% in the experiment on SK-MEL-5 melanoma; 95.5% with UACC-62 melanoma; 118% in the experiment on SK-MEL-28 melanoma; -11% (active) in the experiment with SK-MEL-2 melanoma.
